Screens (PubChem)
A selection: hits, their analogues and other compounds. The true share with any hit is near 12%.
G9a inh – qHTS Assay for Inhibitors of Histone Lysine Methyltransferase G9a | Histone-lysine N-methyltransferase EHMT2 (Homo sapiens), Q96KQ7 | G9a H3K9 monomethylation, AlphaScreen, 2 h | Potency, µM (titrated, usually from 102 µM), inactives show at the highest dose activity, negative = inhibition, actives largely listed as inhibitors | 350,000 compounds, 8.8% hits; also: % is scaled to controls: 0 for no effect and ±100 for the full control effect; nearly all actives have a fitted effect of over 75% in size
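Using a bead-based AlphaScreen, monomethylated H3K9 product from 2 h room-temperature reactions (G9a 20 nM, peptide 500 nM, SAM 20 uM) was detected with 0.5 ug/mL rabbit anti-H3K9me1 antibody.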
BAZ2B inh – qHTS Assay for Inhibitors of BAZ2B; AlphaScreen BAZ2B-H3K14Ac peptide displacement; Bromodomain adjacent to zinc finger domain protein 2B (Homo sapiens), Q9UIF8; 360,000 compounds, 4.4% hits; Potency, µM (highest dose often 114 µM), inactives show at the highest dose activity change, negative = inhibition, actives largely listed as inhibitors; AID 504333, 2011; also: % is scaled to controls: 0 for no effect and ±100 for the full control effect; nearly all actives have a fitted effect of over 60% in size
Target sequence (Q9UIF8 whole entry, looked up, the tested form may be a part): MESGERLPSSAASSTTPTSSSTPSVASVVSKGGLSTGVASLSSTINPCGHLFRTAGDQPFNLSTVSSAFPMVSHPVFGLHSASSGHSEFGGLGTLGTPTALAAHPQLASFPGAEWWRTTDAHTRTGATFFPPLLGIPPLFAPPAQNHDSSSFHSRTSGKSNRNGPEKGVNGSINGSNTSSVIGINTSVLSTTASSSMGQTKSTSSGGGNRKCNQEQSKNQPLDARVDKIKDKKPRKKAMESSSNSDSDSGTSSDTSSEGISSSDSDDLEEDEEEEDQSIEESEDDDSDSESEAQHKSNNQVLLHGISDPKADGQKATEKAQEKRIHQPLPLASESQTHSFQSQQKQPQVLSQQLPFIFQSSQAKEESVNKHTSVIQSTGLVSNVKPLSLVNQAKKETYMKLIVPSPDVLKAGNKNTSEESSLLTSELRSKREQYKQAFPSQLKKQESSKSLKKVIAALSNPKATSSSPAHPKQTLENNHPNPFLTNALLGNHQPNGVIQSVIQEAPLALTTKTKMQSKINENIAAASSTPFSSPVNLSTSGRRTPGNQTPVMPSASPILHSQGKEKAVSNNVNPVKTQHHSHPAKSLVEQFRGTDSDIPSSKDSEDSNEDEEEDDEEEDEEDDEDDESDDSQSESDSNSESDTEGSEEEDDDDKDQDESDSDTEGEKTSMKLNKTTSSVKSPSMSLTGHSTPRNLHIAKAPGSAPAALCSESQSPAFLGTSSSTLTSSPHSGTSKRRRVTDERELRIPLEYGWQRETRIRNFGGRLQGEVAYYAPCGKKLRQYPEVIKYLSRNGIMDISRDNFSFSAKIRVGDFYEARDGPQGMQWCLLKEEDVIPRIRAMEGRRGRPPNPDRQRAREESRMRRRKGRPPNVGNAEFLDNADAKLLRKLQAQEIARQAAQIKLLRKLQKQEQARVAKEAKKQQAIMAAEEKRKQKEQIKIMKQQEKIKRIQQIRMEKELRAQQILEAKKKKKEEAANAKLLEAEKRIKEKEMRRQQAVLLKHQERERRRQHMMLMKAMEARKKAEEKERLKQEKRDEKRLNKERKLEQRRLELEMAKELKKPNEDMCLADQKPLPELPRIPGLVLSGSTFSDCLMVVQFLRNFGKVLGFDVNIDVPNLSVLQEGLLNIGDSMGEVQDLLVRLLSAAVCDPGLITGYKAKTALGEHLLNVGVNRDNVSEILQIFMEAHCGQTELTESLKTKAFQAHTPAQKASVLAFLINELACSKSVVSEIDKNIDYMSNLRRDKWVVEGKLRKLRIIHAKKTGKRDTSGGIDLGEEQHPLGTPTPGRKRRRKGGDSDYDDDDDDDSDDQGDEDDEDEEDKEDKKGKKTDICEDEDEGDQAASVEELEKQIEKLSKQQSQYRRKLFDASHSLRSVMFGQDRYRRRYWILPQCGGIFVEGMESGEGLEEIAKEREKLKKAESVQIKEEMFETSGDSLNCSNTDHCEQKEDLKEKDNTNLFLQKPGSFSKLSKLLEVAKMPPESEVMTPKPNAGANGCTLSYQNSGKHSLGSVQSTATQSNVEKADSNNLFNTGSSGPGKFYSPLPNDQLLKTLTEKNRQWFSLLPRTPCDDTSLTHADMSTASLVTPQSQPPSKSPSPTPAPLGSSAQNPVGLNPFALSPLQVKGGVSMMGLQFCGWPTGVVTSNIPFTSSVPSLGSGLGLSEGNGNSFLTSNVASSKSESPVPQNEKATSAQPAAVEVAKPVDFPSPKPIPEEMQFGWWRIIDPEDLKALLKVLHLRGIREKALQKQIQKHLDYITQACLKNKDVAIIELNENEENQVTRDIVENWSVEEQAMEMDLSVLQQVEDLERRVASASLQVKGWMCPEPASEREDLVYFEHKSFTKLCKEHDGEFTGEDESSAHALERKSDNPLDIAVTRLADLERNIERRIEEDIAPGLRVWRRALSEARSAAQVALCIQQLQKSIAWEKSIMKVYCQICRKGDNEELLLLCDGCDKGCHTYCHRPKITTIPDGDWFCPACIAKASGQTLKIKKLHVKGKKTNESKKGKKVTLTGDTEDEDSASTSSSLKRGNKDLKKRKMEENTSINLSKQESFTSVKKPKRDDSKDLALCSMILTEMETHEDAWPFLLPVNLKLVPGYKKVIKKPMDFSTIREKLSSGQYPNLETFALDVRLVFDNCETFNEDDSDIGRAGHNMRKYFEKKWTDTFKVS
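AlphaScreen luminescence quantifies BAZ2B engagement of H3K14Ac peptide; the protein and biotinylated peptide are both at 50 nM final, buffer PBS pH 7.4 with 0.01% Tween-20, all steps at room temperature.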
PLK1 PBD inh – qHTS for Inhibitors of PLK1-PDB (polo-like kinase 1 - polo-box domain): Primary Screen | Plk1 PBD binding of FITC phosphopeptide, fluorescence polarization | 360,000 compounds, 2.8% hits | Potency, µM, for the others: max response, negative = inhibition, usual class: inhibitors | Serine/threonine-protein kinase PLK1 (Homo sapiens), P53350; also: series mostly up to about 57 µM; % is scaled to controls: 0 for no effect and ±100 for the full control effect; nearly all actives have a fitted effect of over 65% in size
Sfp PPTase inh – qHTS Assay for Inhibitors of Bacillus subtilis Sfp phosphopantetheinyl transferase (PPTase) | 4'-phosphopantetheinyl transferase ffp (Bacillus subtilis), Q9F4F7 | Biochemical Sfp PPTase activity, qHTS | Potency, µM, for inactives: largest response in the series, negative = inhibition, most hits filed as inhibitors | 310,000 compounds, 3.5% hits;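 also: the enzyme is Sfp with the accession as filed and its product quenches rhodamine fluorescence; 0% = enzyme reaction without inhibitor and -100% = no enzyme wells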
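After 15 min at room temperature with compound, 15 nM Sfp received 5 uM rhodamine-CoA plus 12.5 uM BHQ-2-ybbR (50 mM Hepes pH 7.6, 10 mM MgCl2). Rate came from the fluorescence difference over 30 min, ex 525/em 598 nm.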
HP1b binding inh – HTS for Inhibitors of HP1-beta Chromodomain Interactions with Methylated Histone Tails. Chromobox protein homolog 1 (Homo sapiens), P83916. AlphaScreen HP1-beta / biotin-H3K9me3 peptide binding. Potency, µM (top dose mostly 114 µM), for the others: top-dose activity change, negative = inhibition, usual class: inhibitors. 390,000 compounds, 0.56% hits. AID 540317, 2011; also: nearly all actives have a fitted effect of over 70% in size
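Compound inhibition of the preformed complex between 50 nM HP1-beta and 50 nM biotinylated H3K9me3 peptide was read by AlphaScreen. Buffer was PBS pH 7.4 with 0.01% Tween-20. Incubations ran 30 min at room temperature, with 10 ug/mL donor/acceptor beads.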
JMJD2A Tudor – qHTS Assay for Inhibitors of JMJD2A-Tudor Domain | AlphaScreen JMJD2A-Tudor / H3K4me3 peptide binding | Potency, µM (series often up to 114 µM), without a hit: at the highest dose activity change, negative = inhibition, usual class: inhibitors | Lysine-specific demethylase 4A (Homo sapiens), O75164 | 390,000 compounds, 4.4% hits; also: % is scaled to controls: 0 for no effect and ±100 for the full control effect; nearly all actives have a fitted effect of over 50% in size
Active calls of the source: *; ? = inconclusive; · = no result shown; ! = a repeat was not active; [ ] = another dose, or the depositor's remark. Calls follow the shape of the dose curve; as a rule, active = well fitted curve in the direction sought with a large enough effect; inconclusive = small, poorly fitted or top-dose-only effect, or another doubt; inactive = no such curve, though single readings can be large; an effect the other way counts as inactive or inconclusive. Potency is read from the fitted curve at half-maximal effect.

SMILES | G9a inh | BAZ2B inh | PLK1 PBD inh | Sfp PPTase inh | HP1b binding inh | JMJD2A Tudor
C(=C\c1ccccc1)/CSc1nnc(-c2cnccn2)n1Cc1ccco1 | 10µM* | -34% | -19% | 35µM* | 6% | ?
COC(=O)c1[nH]c2ccc(Cl)cc2c1NC(=O)c1ccccc1[N+](=O)[O-] | -19% | 8% | -3% | -1% | 30% | -24%
Cc1nc(SCc2nc3c(F)cccc3[nH]2)c2oc3ccccc3c2n1 | · | · | · | · | 29% | 79µM*
O=C(c1cccc(Cl)c1)N1CCC(N2CCC(C(=O)N3CCOCC3)CC2)CC1 | · | 3% | -3% | -1% | 44% | -3%
CS(=O)(=O)c1ccccc1C(=O)Nc1ccc(-c2nc3ccccc3[nH]2)cc1 | 19% | -23% | -14% | 18% | 0%[57 µM] | -18%
COc1ccc(OCC(=O)Nc2ccc(OC)c(S(=O)(=O)N3CCCCC3)c2)cc1 | 0%[0.501 µM] | -7% | -6% | · | 27% | -24%
O=c1[nH][nH]c2cc(=O)n(-c3ccc(Cl)cc3)nc12 | 40µM* | 50µM* | -21% | 5% | -13% | ?
COc1ccc(NS(=O)(=O)c2ccc(-n3cnnn3)cc2)cc1OC | ? | -3% | 3% | 8% | 20%[57 µM] | -4%
CCC(CC)c1nnc(NC(=O)CCc2ccc(OC)cc2)s1 | ? | ? | -11% | 45µM* | 24% | -17%
O=C(O)c1ccc(/C=N/Nc2ncc(C(F)(F)F)cc2Cl)cc1 | 32µM* | -17% | -5% | 28µM* | 32% | -13%
COc1cc(SC)ccc1C(=O)N1CCN(c2ccc(O)cc2)CC1 | 16µM* | · | 9% | 56µM* | ? | ?
O=C(Nc1cc(C(F)(F)F)ccc1F)C1Cc2c(-c3ccccc3Oc3ccccc3)ccnc2O1 (stereo not given) | · | · | -3% | · | · | ·
CCCNC(=O)c1ccc(N2CCC3(CC2)CC(c2ccccc2)=NO3)c(N)c1 | · | 0% | -11% | -2% | 24% | -9%
O=C/C=C/c1c(-c2ccccc2)cc2oc3ccccc3cc1-2 | 8.9µM* | 3.5µM* | -12% | -21% | 6.3µM* | 6.3µM*
S=C(NCc1ccccn1)Nc1ccccc1 | 19%[59 µM] | 79µM* | 5% | 1% | 34% | -2%
O=C(O)CCNS(=O)(=O)c1ccc2ccccc2c1 | 19% | ? | -7% | -1% | 12% | -17%
Cc1ccc(-c2csc(N3CCN(CCCn4c(-c5ccncc5)nc5ccccc54)CC3)n2)cc1 | 50µM* | ? | -6% | -22% | ? | ?
O=C(CSc1ccccn1)Nc1ccc2c(c1)C(=O)c1ccccc1C2=O | ? | 50µM* | 0% | -27% | -21% | 50µM*
O=[N+]([O-])c1ccc(SCCc2ccncc2)cc1 | 11µM* | 50µM* | 19µM* | 50µM* | ? | 50µM*!
Cc1ccc(-n2c(CNc3cccc(Cl)c3)n[nH]c2=S)cc1 | 4.5µM* | -19% | -16% | -15% | 2% | -21%
CCOc1ccc(C(=O)CN2C(=O)NC3(CCCc4ccccc43)C2=O)cc1 (stereo not given) | · | · | -7% | · | · | ·
O=C(NNc1nc(-c2ccccc2)cs1)c1cccs1 | 6%[59 µM] | ? | -7% | ? | 22% | -27%
CCOC(=O)CSc1n[nH]c(=S)s1 | · | ? | 27µM* | ? | ? | ?
CSc1cccc(N2CC(C(=O)Nc3cccc(S(=O)(=O)N4CCCC4)c3)CC2=O)c1 (stereo not given) | 11µM* | ? | -11% | · | -11% | ?
Cc1ccccc1NC(=S)Nn1cnnc1 | · | ? | 15µM* | 22µM* | ? | -25%
SMILES | G9a inh | BAZ2B inh | PLK1 PBD inh | Sfp PPTase inh | HP1b binding inh | JMJD2A Tudor
Brc1ccc(C[n+]2ccccc2)cc1 | 25%[2.33 µM] | 6% | 2% | · | 38% | -3%
Cn1c(-c2sccc2OCc2ccccc2)n[nH]c1=S | 2.8µM* | 56µM* | -8% | 13% | ? | 3.2µM*
Cc1ccc(OCCC(=O)NCCc2ccc(S(N)(=O)=O)cc2)cc1 | -7%[59 µM] | -7% | 7% | 4% | 28% | 7%
COc1ccc(N2C(=O)CSC2c2ccccc2F)c(OC)c1 (stereo not given) | -8% | -1% | -7% | 13% | -7% | -11%
Cc1onc(-c2c(F)cccc2Cl)c1C(=O)OCc1cnc(Cl)s1 | 102% | 28% | 2% | -4% | 133% | 74%
Cc1oc2c(O)c(O)ccc2c(=O)c1-c1ccc(Cl)cc1 | 5µM* | ? | -14% | -18% | 17% | -29%
Cc1ccc(CNC(=O)c2ccc(Cl)c(S(=O)(=O)N3CCCCC3)c2)cc1 | -5%[12.7 µM] | 0% | -13% | · | 47% | -11%
Cc1cccc(C)c1OCC(=O)NC1CC1 | 60% | 1% | -3% | 50µM* | 21% | 2%
COc1cccc(/C=N/NC(=O)c2c(C)nc3ccc(Br)cn23)c1O | -9% | 7.9µM* | ? | 21% | 2% | 35µM*
CCN(c1ccccc1)S(=O)(=O)c1ccc2[nH]cc(C(=O)NCc3ccc(C)cc3)c(=O)c2c1 | -14%[59 µM] | -12% | · | · | 13% | 56µM*
CCC1=C(OC(=O)N(CC)CC)N2C(=O)OC(=NCCOC)[C@]2(C)[C@H]2C1=CC[C@H]1C(=O)N(CC)C(=O)[C@H]12 | · | · | · | 18% | · | ·
COc1cccc(Nc2ncc3nc(C)c(=O)n(C4CC4)c3n2)c1 | -2%[0.501 µM] | · | · | 27% | · | ·
CC(C)C[C@H](NC(=O)[C@H](CO)NC(=O)[C@@H]1CCCN1C(=O)[C@H](Cc1ccc(O)cc1)NC(=O)[C@H](CC(C)C)NC(=O)[C@H](CC(C)C)NC(=O)[C@@H]1CCCN1C(=O)[C@@H](NC(=O)[C@H](CO)NC(=O)[C@H](CO)NC(=O)[C@H](CO)NC(=O)[C@H](CO)NC(=O)[C@@H]1CCCN1C(=O)[C@@H](NC(=O)[C@@H](N)CO)C(C)C)[C@@H](C)O)C(=O)N[C@@H](C)C(=O)N[C@@H](CC(C)C)C(=O)N1CCC[C@H]1C(=O)N[C@@H](C)C(=O)N1CCC[C@H]1C(=O)O | · | · | · | 7% | · | ·
Cc1ccc(CN2CCC(CNc3ncnc4onc(-c5ccc(Cl)cc5)c34)CC2)cc1 | -5%[59 µM] | -4%[57.1 µM] | · | · | 25% | -30%
CCC(CO)NCc1ccc(OC2CCCC2)cc1 (stereo not given) | 5%[59 µM] | 4% | -3% | 5% | 24% | -10%
Cc1cc(C)cc(Nc2cc(C(=O)NCc3ccccc3)c3ccccc3n2)c1 | 47%[59 µM] | · | · | · | 81% | -4%
C=CCNC(=O)c1ccc(-c2nc(-c3ccc(Cl)cc3Cl)cs2)cc1 | -41%[12.7 µM] | 16% | -1% | -9% | 24% | -11%
COc1ccc2[nH]cc(CCNc3ccnc(-c4ccccc4Cl)n3)c2c1 | 1%[0.501 µM] | · | · | 5% | · | ·
